Source: PubChem BioAssay (NCI)
This is part of a sample that, as a whole, favours compounds with a hit. Of some 83,000 tested, about 20% had one in any assay.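 Assay: single dose, 48 h. Readout: percent growth (0 = no net growth; negative = cell death). Active: <10.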 Unmarked numbers belong to inactive results. The source made the active and inactive calls.

Columns and labels:
Experiment in all cases: NCI-60 one-dose screen, 48 h (100 = growth as untreated, 0 = no growth, -100 = all killed)
Settings in all cases: 10 µM unless noted
[1] = system: SK-MEL-2 melanoma
[2] = system: SN12C renal
[3] = system: UO-31 renal
[4] = system: TK-10 renal
[5] = system: ACHN renal
[6] = system: CAKI-1 renal
[7] = system: A498 renal
[8] = system: MOLT-4 leukemia
[9] = system: CCRF-CEM leukemia
[10] = system: EKVX NSCLC

SMILES | growth [1] | growth [2] | growth [3] | growth [4] | growth [5] | growth [6] | growth [7] | growth [8] | growth [9] | growth [10] [%]
CC(C)CNc1nc(N=[N+]=[N-])nc(NCC(C)C)n1 | 71.9% [100 µM] | 70.8% [100 µM] | 47.3% [100 µM] | 77.5% [100 µM] | 53.6% [100 µM] | 4.03% [100 µM] (active) | 35.5% [100 µM] | 34.4% [100 µM] |  | 
O=C(NC1CCCCC1)c1ccc(Nc2ncnc3c2cnn3-c2ccccc2)cc1 | 79.1% | 19% | 57.7% | 51% | 54.3% | 62.3% | 50.4% | 89.5% | 64.9% | 
Cc1nn(-c2ccccc2)c2nc(N)c(C3=NCCO3)nc12 | 111% | 96.8% | 73.5% | 128% | 83% | 78.4% | 92.1% | 101% |  | 
COc1ccc(-c2c3c(N)nc(-c4ccncc4)nc3nc3c2c(C)nn3-c2ccccc2)cc1 | 48.1% | 83.7% | 85.4% | 47% | 3.79% (active) | 36% | 73.2% | 51.2% |  | 
COc1cc2c(cc1OC)C(CC1(O)CCCCC1)N(S(=O)(=O)c1ccc(C)cc1)CC2 (stereo unspecified) | 6.69% [100 µM] (active) | 42.3% [100 µM] | 25.8% [100 µM] | 40.9% [100 µM] | 18.5% [100 µM] | 22% [100 µM] | 0.608% [100 µM] (active) | 3.12% [100 µM] (active) |  | 
CCCCCc1c(C)[nH]c(/C=C2\N=C(c3ccc[nH]3)C=C2OCc2ccccc2)c1C | -75% [100 µM] (active) | -77% [100 µM] (active) | -93.6% [100 µM] (active) | -81.3% [100 µM] (active) | -91.5% [100 µM] (active) | -74.4% [100 µM] (active) | -79.2% [100 µM] (active) | -57.8% [100 µM] (active) |  | 
N#Cc1ncc(-c2ccc(C(F)(F)F)cc2)c(NC2CCCCCC2)n1 | 7.62% (active) | 19.6% | 5.41% (active) | 58.1% | -1.84% (active) | 56.8% | 77.6% | 66.8% | 24.8% | 
COc1ccc(-c2nnc3c4[nH]cnc4ncn23)c(OC)c1 | 29.9% | 55.3% | 23.3% | 10.8% | 28.2% | 20.9% | 80.4% | 8.73% (active) | 12.6% | 
COC(=O)[C@H](Cc1cn(C)cn1)NC(=O)[C@@H](NC(=O)Nc1cc(C(F)(F)F)cc(C(F)(F)F)c1)C(C)C | -88.7% [100 µM] (active) | -85.8% [100 µM] (active) | -94.9% [100 µM] (active) | -98.7% [100 µM] (active) | -98.4% [100 µM] (active) | -91.3% [100 µM] (active) | -89.4% [100 µM] (active) | -56.2% [100 µM] (active) |  | 
[N-]=[N+]=NCc1ncc(-c2ccc(C(F)(F)F)cc2)c(NC2CCCCCC2)n1 | 78.2% [50 µM] | 85.2% [50 µM] | 50% [50 µM] | 112% [50 µM] | 73.1% [50 µM] | 84.3% [50 µM] | 82.5% [50 µM] | 54.7% [50 µM] |  | 
CSc1nc2nc3c(nc2c(=O)n1C)C(=O)c1ccccc1C3=O | -64.9% (active) | -76.7% (active) | -86.1% (active) | -79.1% (active) | -95% (active) | -35.3% (active) | -75.3% (active) | -11.9% (active) |  | 
COc1ccc([N+](=O)[O-])c(S(=O)(=O)c2ccc(Cl)cc2)n1 | 92.9% | 74.5% | 51.7% | 81.1% | 26.9% | 49.6% | 110% | 2.58% (active) | -11.5% (active) | 
Cc1ccc(C2=Nc3c(ccc4c(C)c(C)c(=O)oc34)OC2)cc1 | 95.8% | 98.7% | 82.6% | 108% | 99.1% | 92.2% | 110% | 101% |  | 
CCCCCCCCCCOC(C)=O | 116% | 103% | 89% | 116% | 98.8% | 79.8% | 108% | 103% |  | 
CC[N+](CCCCCCCCCC[N+](CC)(c1ccccn1)c1ccccn1)(c1ccccn1)c1ccccn1 | -58.6% (active) | 5.03% (active) | 26.4% | -3% (active) | 20.9% | 24.2% | -2.28% (active) | -8.33% (active) |  | 
Cc1sc2nc3c4ccccc4c(NCCCN(C)C)nn3c(=O)c2c1C |  | 53.4% | -91.9% (active) | 78% | 53.5% | 84.4% | 51.8% | -44.9% (active) | -27.9% (active) | 75.9

SMILES | growth [1] | growth [2] | growth [3] | growth [4] | growth [5] | growth [6] | growth [7] | growth [8] | growth [9] | growth [10] [%]
COc1ccc(NC(=O)[C@@H]2C[C@H]2c2ccccc2)c(C(N)=O)c1 | 89.9% | 96% | 87.9% | 96% |  | 103% | 98.1% | 92.4% | 94% | 
C1CCC(C(CC2CCCCN2)C2CCCCC2)CC1 (stereo unspecified) | 64.2% | 20.8% | 11.9% | 21.2% |  | 5.48% (active) | 51.1% |  | 4.88% (active) | 
CCCCCCCSc1ncnc2[nH]ncc12 | 72.7% | 86.1% | 60.6% | 81.1% | 88.7% |  | 88.7% | 75.4% | 76% | 
O=C1NC(=O)/C(=C\c2ccco2)S1 | 105% | 95.8% | 67.5% | 102% | 100% |  | 75.8% | 111% | 95.9% | 
CC(C)C[C@H](NC(=O)/C=C/Cn1ccc2ccccc2c1=O)B(O)O | 24% | 54.7% | 48.9% | 2.1% (active) |  | 45.3% | -3.46% (active) | 1.78% (active) | 12.2% | 
O=Cc1ncc(-c2ccc(C(F)(F)F)cc2)c(NC2CCCCCC2)n1 | -79.8% [100 µM] (active) | -87.4% [100 µM] (active) | -90.8% [100 µM] (active) | -94.9% [100 µM] (active) | -99.5% [100 µM] (active) |  | -73.1% [100 µM] (active) | -60% [100 µM] (active) |  | 
CCCCCc1c(C)[nH]c(/C=C2\N=C(c3ccc[nH]3)C=C2Oc2ccccc2)c1C | -63.3% [100 µM] (active) | -63.4% [100 µM] (active) | -70.1% [100 µM] (active) | -62% [100 µM] (active) | -61% [100 µM] (active) | -62.8% [100 µM] (active) | -75.3% [100 µM] (active) | -40.2% [100 µM] (active) |  | 
CCCCCCC(CC#N)(CCC)CCCC (stereo unspecified) | 123% | 97.8% | 97.6% | 102% | 99% |  | 100% | 97.5% |  | 
Oc1c(N=Nc2nn[nH]n2)ccc2ccccc12 | 107% | 84.3% | 59.1% | 132% | 86.8% | 98.2% | 102% | 99.2% |  | 
COc1ccc(N2CCN(CC(=O)N3CCN(c4nnc(-c5ccccc5)c(-c5ccccc5)n4)CC3)CC2)cc1 |  | 46.8% | 24.9% | 64.7% | 40.5% | 76.5% | 44.1% | 1.56% (active) | 32.4% | 35.3
CC1CC=CCC1C1OCC(C)(C)CO1 (stereo unspecified) | 124% | 103% | 97.7% | 111% | 106% | 106% | 103% | 102% |  | 
O=C(CN1CCN(c2ccc(Cl)cc2)CC1)N1CCN(c2nnc(-c3ccc(Cl)cc3)c(-c3ccc(Cl)cc3)n2)CC1 |  | 75.5% | 37.9% | 102% | 68.5% | 168% | 56.9% | -40.9% (active) | 10.4% | 71.2
O=C(/C=C/c1c(-c2ccccc2)[nH]c2ccccc12)S(=O)(=O)c1ccccc1 |  | 73.6% | 31% | 121% | 71.8% | 200% | 53.8% | 20.4% | 30.2% | 64.3
CCCCCCCCCCCCCCCCNC(=O)Nc1ccc2ccccc2c1 | 118% | 89.7% | 104% | 110% |  | 107% | 104% | 105% |  | 
Nc1nc2c(nnn2Cc2ccc(Cl)c(Cl)c2)c(=O)[nH]1 | 90.1% | 89.9% | 69.2% | 103% |  |  | 85.5% | 93.8% | 81.2% | 
